The list is not random: actives were taken first. Their share in the collection is about 2.9%.
PAFAH1B2 FP inh: PAFAH1B2 enzyme inhibitors, primary screen, biochemical, fluorescence polarization, human. 340,000 compounds, 1.2% hits. recombinant PAFAH1B2, FP-rhodamine activity probe. AID 492953, 2010. inhibition, % at 3.39 µM;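 active = inhibition above the mean of all tested compounds plus 3 SD, cut at about 24% in these data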
pPAFAH FP inh: pPAFAH enzyme inhibitors, primary screen, biochemical, fluorescence polarization, human; AID 463082, 2010; Platelet-activating factor acetylhydrolase (Homo sapiens), Q13093; recombinant pPAFAH, FP-rhodamine probe fluorescence polarization; inhibition, % at 3.39 µM; 330,000 compounds, 1.5% hits;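 active = inhibition above the mean inhibition across the screen plus 3 SD, cut at about 25% in these data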;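 also: inhibitors block binding of the rhodamine activity-based probe so polarization drops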
Fam108B counter: mouse Fam108B serine hydrolase inhibitors, primary screen, counter-screen for RBBP9 inhibitor project, biochemical, fluorescence polarization | inhibition, % at 9.51 µM | AID 1947, 2009 | 300,000 compounds, 0.33% hits | recombinant Fam108B, FP-Rh probe fluorescence polarization;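 active = inhibition above the screen mean inhibition plus 3 SD, computed separately per campaign, cut at about 18% in these data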;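 also: inhibitors lower polarization as less probe binds the enzyme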
PAFAH2 FP inh: PAFAH2 enzyme inhibitors, primary screen, biochemical, fluorescence polarization, human; recombinant PAFAH2, FP-rhodamine activity probe; inhibition, % at 3.39 µM; 340,000 compounds, 0.99% hits; AID 492956, 2010;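 active = inhibition above the mean over all tested compounds plus 3 SD, cut at about 30% in these data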;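 also: inhibitors block probe labeling of enzyme so polarization drops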
PME-1 primary: PME-1 inhibitors via competitive probe labeling, primary screen, biochemical, fluorescence polarization, FP-Rh probe, HTS | recombinant PME-1 | inhibition, % at 5.9 µM | 320,000 compounds, 0.53% hits | AID 2130, 2009;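 active = inhibition above the campaign mean of all compounds plus 3 SD, cut at about 26% in these data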;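 also: competitive labeling of PME-1 active site by serine hydrolase directed probe; inhibitors block probe labeling so polarization falls and inhibition rises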
Target sequence (Q9Y570 whole entry, looked up): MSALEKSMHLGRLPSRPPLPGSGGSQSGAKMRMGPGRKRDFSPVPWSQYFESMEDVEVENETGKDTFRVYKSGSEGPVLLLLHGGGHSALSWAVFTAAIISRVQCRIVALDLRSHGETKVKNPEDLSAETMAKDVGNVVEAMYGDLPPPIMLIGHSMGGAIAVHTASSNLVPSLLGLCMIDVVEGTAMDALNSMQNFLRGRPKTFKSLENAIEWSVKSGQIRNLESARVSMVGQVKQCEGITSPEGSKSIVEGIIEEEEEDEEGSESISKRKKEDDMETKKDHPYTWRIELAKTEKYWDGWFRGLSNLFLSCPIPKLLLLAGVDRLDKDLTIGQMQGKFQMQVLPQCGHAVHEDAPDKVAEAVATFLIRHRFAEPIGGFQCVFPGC
PAFAH1B3 inh: PAFAH1B3 enzyme inhibitors, primary screen, biochemical, fluorescence polarization, human; inhibition, % at 3.39 µM; Platelet-activating factor acetylhydrolase IB subunit alpha1 (Homo sapiens), Q15102; AID 492972, 2010; 340,000 compounds, 0.28% hits; recombinant PAFAH1B3, FP-rhodamine probe;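 active = inhibition above the screen-wide average of all tested compounds plus 3 SD, cut at about 25% in these data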
PAFAH1B3 conf FP: PAFAH1B3 enzyme inhibitors, confirmation, biochemical, fluorescence polarization, human; shares compounds with PAFAH1B3 inh; recombinant PAFAH1B3, FP-Rh activity-based probe; inhibition, % at 3.39 µM; 390 compounds, 30% hits;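 active = average inhibition over triplicate runs above the hit cutoff set in the earlier primary screen, cut at about 25% in these data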
Large screens that a line does not name were inactive (follow-up assays come after a bar, where shown).

O=C(Cn1ncc(Cl)c(Cl)c1=O)NC1CCCCC1	PAFAH1B3 inh 29 (no result: Fam108B counter) | PAFAH1B3 conf FP inactive
CC(=O)C(C(C)=O)C1(O)C(=O)c2ccccc2C1=O	PAFAH1B3 inh 34 | PAFAH1B3 conf FP inactive
COc1ccccc1Nc1cc2cc(Br)ccc2c(=O)[nH]1	none
COc1ccc(C(=O)C[n+]2ccccc2/C=N/O)cc1	PAFAH1B3 inh 26 | PAFAH1B3 conf FP inactive
O=C(Nc1cc(S(=O)(=O)N2CCCC2)ccc1Cl)C1=COCCO1	none
COCCNC(=S)Nc1ccc2nsnc2c1	PAFAH1B3 inh 69 | PAFAH1B3 conf FP inactive
C=CC(=O)N=c1sc2ccccc2n1-c1ccccc1	PAFAH1B3 inh 55 | PAFAH1B3 conf FP 47
O=C1NC(=O)c2cc(Br)cc3cccc1c23	PAFAH1B3 inh 46 | PAFAH1B3 conf FP 53
CCC1(c2ccccc2)ON(c2c(Br)cccc2Br)C1=O (stereo unspecified)	none (no result: Fam108B counter)

Assay outcomes deposited in PubChem BioAssay by The Scripps Research Institute Molecular Screening Center.
